Bioassay records from PubChem.
In the library only some 2.2% were active in any assay of this set; here they are far more common.
TMEM16A act – TMEM16A chloride channel activators or potentiators, primary screen, cell-based, HTS; B-score at 10 µM; actives 0.3% (n = 340,000); HEK293 TMEM16A/YFP-H148Q/I152L, iodide quench fluorescence; stronger effect = lower value; Anoctamin-1 (Mus musculus), Q8BHY3;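 active = fluorescence-ratio B-score plate-corrected deviation score at least 3 library SD below zero, with starting fluorescence score within 5 deviations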;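 also: channel opened by trigger with iodide after compound preincubation; score built on the fluorescence ratio of max minus min over baseline; more negative score means more quench and so TMEM16A activation or potentiation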
NOD2-RIPK2 inh – NOD2-RIPK2 binding disruptors in cells, primary screen, fluorescence, CHO cells, BLA complementation; inhibition, % at 4.98 µM; CCF4 ratio; actives 0.38% (n = 360,000); AID 624267, 2012; Receptor-interacting serine/threonine-protein kinase 2 (Homo sapiens), O43353; in the data active = inhibition above about 21%;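 also: 0% = vehicle only and 100% = reference blocker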
TLR9-MyD88 block – inhibitors of TLR9-MyD88 association in cells, primary screen, cell-based, CHO, BLA complementation, fluorescence; AID 504734, 2011; Toll-like receptor 9 (Homo sapiens) + Myeloid differentiation primary response protein …; inhibition, % at 4.98 µM; actives 0.21% (n = 340,000); CCF4 FRET ratio;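 active = inhibition above the mean over all tested compounds plus 3 SD, cut at about 21% in these data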;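 also: 0% = DMSO only wells and 100% = clavulanate BLA inhibitor control wells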
ANO1 block – TMEM16A chloride channel inhibitors, primary screen, cell-based, HTS; HEK293 TMEM16A/YFP iodide influx fluorescence, ionomycin; actives 1.2% (n = 310,000); Anoctamin-1 (Mus musculus), Q8BHY3; normalized B-score (activity score, 25-100; higher = stronger inhibition) at 10 µM;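 active = ratio plate-corrected score three or more library SD toward inhibition, starting fluorescence score within five deviations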;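 also: score derived from kinetic fluorescence span divided by baseline fluorescence per well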
GRK2 inh – compounds blocking aptamer binding on GRK2 – biochemical, human GRK2, bead flow cytometry, HTS, primary screen; Beta-adrenergic receptor kinase 1 (Homo sapiens), P25098; FAM-aptamer displacement from GRK2; inhibition of aptamer binding, % at 10 µM; actives 0.59% (n = 330,000); AID 488847, 2010;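 active = inhibition of aptamer binding above 40%, roughly 3 SD of noise, on plates passing a quality check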;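 also: median bead fluorescence of bound FAM aptamer so fluorescent compounds give negative values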
TLR4 MyD88 comp – inhibitors of TLR4-MyD88 association in cells, primary screen, cell-based, HeLa CL3-4, BLA complementation, FRET ratio; Toll-like receptor 4 (Homo sapiens) + Myeloid differentiation primary response protein …; HeLa CL3-4 TLR4/MyD88 BLA complementation; inhibition, % at 8.4 µM; actives 0.18% (n = 200,000); AID 861, 2007; in the data active = inhibition above about 25%;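 also: 0% = vehicle and 100% = reference inhibitor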
Target sequence (O00206 whole entry, looked up): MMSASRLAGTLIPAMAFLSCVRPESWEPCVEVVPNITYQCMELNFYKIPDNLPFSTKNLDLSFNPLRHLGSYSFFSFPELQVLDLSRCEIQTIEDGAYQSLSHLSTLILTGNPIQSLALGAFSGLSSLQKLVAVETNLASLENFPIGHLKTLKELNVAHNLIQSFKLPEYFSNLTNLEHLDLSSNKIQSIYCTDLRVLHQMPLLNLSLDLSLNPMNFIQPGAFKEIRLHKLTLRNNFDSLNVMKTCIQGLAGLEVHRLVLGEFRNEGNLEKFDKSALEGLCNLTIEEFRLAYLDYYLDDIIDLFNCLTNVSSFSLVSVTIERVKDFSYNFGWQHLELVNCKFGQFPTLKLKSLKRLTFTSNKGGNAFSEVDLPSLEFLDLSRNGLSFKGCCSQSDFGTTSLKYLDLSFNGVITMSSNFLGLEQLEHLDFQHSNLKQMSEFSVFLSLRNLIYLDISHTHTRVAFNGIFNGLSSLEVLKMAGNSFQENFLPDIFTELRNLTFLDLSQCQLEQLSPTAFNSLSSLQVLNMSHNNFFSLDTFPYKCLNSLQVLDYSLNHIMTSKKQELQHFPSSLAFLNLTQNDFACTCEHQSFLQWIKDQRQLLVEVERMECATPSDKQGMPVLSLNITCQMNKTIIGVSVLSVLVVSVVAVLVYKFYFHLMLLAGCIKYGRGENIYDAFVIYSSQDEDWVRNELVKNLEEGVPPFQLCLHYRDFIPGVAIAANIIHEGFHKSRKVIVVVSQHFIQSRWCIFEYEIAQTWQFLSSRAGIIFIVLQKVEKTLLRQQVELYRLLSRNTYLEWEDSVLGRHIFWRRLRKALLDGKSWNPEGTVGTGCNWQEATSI
Target sequence (Q99836 whole entry, looked up): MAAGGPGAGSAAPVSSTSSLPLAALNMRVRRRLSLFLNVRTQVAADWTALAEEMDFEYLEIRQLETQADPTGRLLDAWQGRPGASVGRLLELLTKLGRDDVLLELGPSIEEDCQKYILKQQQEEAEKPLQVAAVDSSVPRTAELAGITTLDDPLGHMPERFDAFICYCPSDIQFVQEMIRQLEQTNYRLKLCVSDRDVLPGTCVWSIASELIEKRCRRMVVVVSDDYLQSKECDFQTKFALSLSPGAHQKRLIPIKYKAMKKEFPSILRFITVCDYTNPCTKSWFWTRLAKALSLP
GRK2 CP1 – GRK2 aptamer-displacing inhibitors, retest, confirmation, biochemical, cherry pick 1, bead flow cytometry; shares compounds with GRK2 inh; bead-bound GRK2, FAM-aptamer displacement; aptamer displacement, % at 10 µM; actives 4% (n = 2,000);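 active = aptamer displacement above 40%, near three times the noise of non-fluorescent compounds, on plates passing quality checks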;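 also: negative values mostly reflect intrinsic compound fluorescence rather than true enhancement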
Aptamer quench 1 – quenches fluorescent RNA aptamer, GRK2 hit artifact | 110 tested, under 10 active | AID 504521 | shares compounds with GRK2 inh | fluorescence change (kMESF span), kMESF (concentration not given with the values) | Fluorescent RNA aptamer beads, quenching, flow cytometry; stronger effect = higher value;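 active = compounds whose bead fluorescence drops by more than 37 kMESF across the dose range, marking them as dye quenchers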
FAM quench CP1 – counter-screen for GRK2 aptamer inhibitors: fluorescent aptamer quenchers | shares compounds with GRK2 inh | AID 504580 | 2,000 tested, under 10 active | Carboxyfluorescein RNA aptamer on beads, flow cytometry quenching; stronger effect = lower value | fluorescence response (% of DMSO), % at 10 µM;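 active = compounds that quench the bead-bound fluorescent RNA probe, cutting fluorescence to under half of the solvent control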;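 also: counterscreen run without GRK2 so only probe quenching by compound is measured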
* marks the source's active call; other numbers are inactive results.

`Cc1cccc(C)c1NC(=O)C1(C)CSCC(=O)N1CCc1c[nH]c2ccccc12` (stereo unspecified) gave NOD2-RIPK2 inh -4.
Screening O=C(CCS(=O)(=O)c1ccc(Br)s1)N1CCc2ccccc21 returned TMEM16A act inactive, NOD2-RIPK2 inh 1, TLR9-MyD88 block 1, ANO1 block inactive, GRK2 inh 0, TLR4 MyD88 comp -1, GRK2 CP1 2, Aptamer quench 1 3.6 and FAM quench CP1 98.
For NNc1ccc2nnc(C(F)(F)C(F)(F)C(F)(F)F)n2n1 the results were TMEM16A act inactive, NOD2-RIPK2 inh 0, TLR9-MyD88 block 9, ANO1 block inactive, GRK2 inh 80*, TLR4 MyD88 comp -5, GRK2 CP1 0 and FAM quench CP1 97.
`O=c1[nH]c2cc3ccccc3cc2nc1-c1nnnn1C1CCCC1` gave NOD2-RIPK2 inh -11.
`O=C(/C=C/c1c(Cl)cccc1Cl)NCc1ccco1` gave TMEM16A act inactive, NOD2-RIPK2 inh -1, TLR9-MyD88 block 11, ANO1 block inactive, GRK2 inh 0 and TLR4 MyD88 comp -14.
`O=S1(=O)CCN(C2CCCC2)CC1` gave NOD2-RIPK2 inh -6 and TLR9-MyD88 block -3.
Cc1cccc(-n2c(C)c(C)c3c(N)ncnc32)c1 was read as TMEM16A act inactive, NOD2-RIPK2 inh -5, TLR9-MyD88 block -6, ANO1 block inactive and GRK2 inh 1.
For CC(C)c1ccc(N2C(=O)CC(NNC(=O)c3cccnc3)C2=O)cc1 (stereo unspecified) the results were TMEM16A act inactive, NOD2-RIPK2 inh -11, TLR9-MyD88 block 6, ANO1 block inactive, GRK2 inh 98*, GRK2 CP1 2 and FAM quench CP1 98.
For NC(=O)c1ccc(NC(=O)COC(=O)/C=C/c2ccc(Br)o2)cc1 the results were TMEM16A act inactive, NOD2-RIPK2 inh -5, TLR9-MyD88 block 4, GRK2 inh 44*, GRK2 CP1 19 and FAM quench CP1 91.
`Cc1cc(/C=N/NC(N)=O)c(C)c(CO)c1` gave TMEM16A act inactive, NOD2-RIPK2 inh 7, TLR9-MyD88 block -3, ANO1 block inactive, GRK2 inh 77*, TLR4 MyD88 comp 7, GRK2 CP1 3 and FAM quench CP1 98.
For CCOCCCNC(=O)C(NC(=O)C1CCC(=O)N1)c1ccc(C)cc1 (stereo unspecified) the results were TMEM16A act inactive, NOD2-RIPK2 inh 4, TLR9-MyD88 block 3, ANO1 block inactive, GRK2 inh 45*, TLR4 MyD88 comp -4, GRK2 CP1 3 and FAM quench CP1 95.
